Experimental data from PubChem BioAssay (Tox21).
Inconclusive results are not listed. Calls of active or inactive are those of the source. Unless noted, the call rests on the fitted dose curve; in most records, active means well fitted curve in the direction sought with a large enough effect in the repeat runs; inconclusive means weak or mixed curves; inactive means no such curve, though single readings can be large; an effect the other way counts as inactive or inconclusive.

Assays:
[1] = target: Estrogen receptor beta (Homo sapiens) (UniProt Q92731); experiment: qHTS assay to identify small molecule agonists of the estrogen receptor beta (ER-beta) signaling pathway (AID 1259377; active means well fitted activation curve with a large enough effect in the signal ratio in the repeat runs, not every such curve was filed as active; the % refers to the signal ratio)
How it was run: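 Agonist mode cell assay in GripTite HEK293T cells expressing an ER-beta fusion that drives beta-lactamase from an Upstream Activator Sequence; 16 hr compound exposure at 37C, then 2 h LiveBLAzer B/G FRET substrate at room temperature, fluorescence read-out.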

[2] = target: Estrogen receptor beta (Homo sapiens) (UniProt Q92731); experiment: qHTS assay to identify small molecule antagonists of the estrogen receptor beta (ER-beta) signaling pathway (AID 1259378; active means well fitted inhibition curve with a large enough effect in the signal ratio in the repeat runs, not every such curve was filed as active; the % refers to the signal ratio)
How it was run: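 ER-beta-UAS-bla HEK293T cells in 2% charcoal-stripped FBS medium treated with compound plus 1nM final 17-beta-estradiol for 16 hr at 37C. Beta-lactamase reporter read by FRET substrate fluorescence after 2 hours at room temperature.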

[3] = qHTS assay to identify small molecule agonists of the androgen receptor (AR) signaling pathway in the presence of an antagonist - cell viability counter screen (AID 1259379);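 further: MDA-kb2 human breast cancer cells carrying an MMTV luciferase reporter; series mostly up to about 92 µM; nearly all actives have a fitted effect of over 25% in size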
How it was run: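 In MDA-kb2 cells (human breast carcinoma, MMTV-luciferase), compounds at 15 concentrations plus 3.0uM nilutamide; 16 hr, 37C, 0% CO2; CellTiter-Fluor fluorescence read for viability.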

[4] = qHTS assay to identify small molecule agonists of the estrogen receptor beta (ER-beta) signaling pathway - cell viability counter screen (AID 1259380); further: nearly all actives have a fitted effect of over 30% in size
How it was run: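 Viability of ER-beta-UAS-bla HEK293T cells was determined by CellTiter-Glo luminescence following 16 hr treatment with test compounds at 37C.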

[5] = qHTS assay to identify small molecule antagonists of the estrogen receptor beta (ER-beta) signaling pathway - cell viability counter screen (AID 1259382); further: series mostly up to about 92 µM; nearly all actives have a fitted effect of over 55% in size
How it was run: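 Tox21 10K library tested in qHTS format on ER-beta-bla HEK293T cells stimulated with 1nM E2; 16 hr treatment at 37C. Same-well CellTiter-Glo luminescence served as the cell viability measure.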

[6] = qHTS assay to identify small molecule agonists or antagonists of the thyroid stimulating hormone receptor (TSHR) signaling pathway - wild type cell line counter screen (AID 1259384; calls by dose curve)
How it was run: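 Wild-type Hek293 cells, 800/well, 18 h at 37C, then compound with Ro20-1724 for 30 min RT. cAMP by HTRF (cAMP-d2/anti-cAMP cryptate), 1 h RT, fluorescence read. 15 concentrations, triplicates.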

[7] = target: Thyrotropin receptor (Homo sapiens) (UniProt P16473); experiment: qHTS assay to identify small molecule antagonists of the thyroid stimulating hormone receptor (TSHR) signaling pathway (AID 1259385; calls by dose curve; further: nearly all actives have a fitted effect of over 20% in size)
How it was run: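 TSHR-HEK293 cells (800/well) plated 18 h, then compounds with Ro20-1724 and TSH at 1.5 ng/mL final, 30 min at room temperature. cAMP quantified by HTRF (cAMP-d2/anti-cAMP-cryptate, 1 h); 15 concentrations in triplicate.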

[8] = qHTS assay to identify small molecule antagonists of the progesterone receptor (PR) signaling pathway - cell viability counter screen (AID 1346798); further: series mostly up to about 92 µM; nearly all actives have a fitted effect of over 50% in size
How it was run: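 Counter screen for cytotoxicity: viability of PR-UAS-bla HEK293T cells was measured with CellTiter-Glo luminescence following 16 hr compound exposure in the presence of R5020.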

[9] = qHTS assay to identify small molecule agonists of the progesterone receptor (PR) signaling pathway - cell viability counter screen (AID 1346799; calls by dose curve; further: nearly all actives have a fitted effect of over 45% in size)
How it was run: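 Cells (PR-UAS-bla HEK293T) are plated at 3,000/well in 2% charcoal-stripped FBS medium, rested 6 hr, dosed and incubated 16 hr at 37C. CellTiter-Glo is then added and luminescence measured after 30 min at room temperature.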

[10] = qHTS assay to identify small molecule antagonists of the TGF-beta/Smad signaling pathway - cell viability counter screen (AID 1346824); further: nearly all actives have a fitted effect of over 50% in size
How it was run: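 SBE-bla HEK 293T cells, incubated overnight, then compound plus 0.25 ng/mL TGF-beta1 (stock added) for 5 hr at 37 C. Viability was read in the same wells by CellTiter-Glo luminescence after 30 min at room temperature.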

[11] = qHTS assay to identify small molecule agonists of the TGF-beta/Smad signaling pathway - cell viability counter screen (AID 1346829); further: top concentration of the series differs between compounds; nearly all actives have a fitted effect of over 45% in size
How it was run: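 Compound-treated SBE-bla HEK 293T cells (5 hr, 37 C) were assessed for viability with CellTiter-Glo in parallel with the reporter read.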

[12] = qHTS assay to identify small molecule agonists of the TGF-beta/Smad signaling pathway (AID 1346859; active means well fitted activation curve with a large enough effect in the signal ratio in the repeat runs, not every such curve was filed as active; the % refers to the signal ratio; further: series mostly up to about 77 µM)
How it was run: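 Reporter line: HEK 293T with stably integrated SBE-controlled beta-lactamase. Compound exposure lasts 5 hr at 37 C and 5% CO2; substrate loading follows for 2 hr at room temperature, with emission read at 460 and 530 nm.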

[13] = target: Thyrotropin-releasing hormone receptor (Homo sapiens) (UniProt P34981); experiment: qHTS assay to identify small molecule antagonists of the thyrotropin-releasing hormone receptor (TRHR) signaling pathway (AID 1346877; active means well fitted inhibition curve with a large enough effect in the repeat runs, not every such curve was filed as active; further: series mostly up to about 51 µM)
How it was run: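 In this cell-based calcium flux format, HEK293 cells expressing TRHR received test compound for 5 min before the agonist TRH (1 nM final). Dye loading lasted 2 h at 37 °C.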

[14] = target: Thyrotropin-releasing hormone receptor (Homo sapiens) (UniProt P34981); experiment: qHTS assay to identify small molecule agonists of the thyrotropin-releasing hormone receptor (TRHR) signaling pathway (AID 1346891; calls by dose curve; further: series mostly up to about 58 µM)
How it was run: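 Cells: TRHR-Hek293, seeded and incubated 18 h. Dye loading: 2 h at 37 °C. Compound added from DMSO stock by pin tool. Read-out: kinetic calcium fluorescence over 3 min.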

[15] = Human pregnane X receptor (PXR) small molecule agonists, qHTS cell viability counter screen (AID 1346977); further: nearly all actives have a fitted effect of over 50% in size
How it was run: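 Cytotoxicity counter screen run in the same wells as the PXR luciferase assay, using PXR-Luc HepG2 cells in charcoal-stripped serum medium. Viability: CellTiter-Fluor fluorescence after 24hr compound treatment.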

[16] = target: Androgen receptor (Homo sapiens) (UniProt P10275); experiment: qHTS assay to identify small molecule agonists of the androgen receptor (AR) signaling pathway in the presence of an antagonist (AID 1259381; calls by dose curve; further: nearly all actives have a fitted effect of over 15% in size)
How it was run: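 Here, 15-concentration compound series were pin-transferred onto MDA-kb2 MMTV-luciferase cells already dosed with nilutamide (3.0uM final). After 16hr at 37C, ONE-Glo was added and luminescence read 30min later at room temperature.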

[17] = target: Estrogen receptor (Homo sapiens) (UniProt P03372); experiment: qHTS assay to identify small molecule agonists of the estrogen receptor alpha (ER-alpha) signaling pathway in the presence of an antagonist (AID 1259383; calls by dose curve; further: top concentration of the series differs between compounds; nearly all actives have a fitted effect of over 15% in size)
How it was run: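 In VM7Luc4E2 cells, 4,000 per well, compounds at 15 concentrations were co-incubated 22hr at 37C with 10.0nM final ICI-182,780. Luminescence from the stably transfected 4×ERE-luciferase reporter was recorded 30min after ONE-Glo addition.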

[18] = target: Progesterone receptor (Homo sapiens) (UniProt P06401); experiment: qHTS assay to identify small molecule agonists of the progesterone receptor (PR) signaling pathway (AID 1346784; calls by dose curve; further: nearly all actives have a fitted effect of over 30% in size)
How it was run: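 Cells (PR-UAS-bla HEK 293T, GripTite) were plated in assay medium containing 2% charcoal-stripped FBS and incubated 6 hr. Test compounds in DMSO were added for 16 hr at 37C. FRET substrate was then loaded for 2 hr at room temperature before fluorescence reading.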

[19] = qHTS assay to identify small molecule agonists of the estrogen receptor alpha (ER-alpha) signaling pathway in the presence of an antagonist - cell viability counter screen (AID 1259386);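 further: series mostly up to about 92 µM; cells exposed to compounds for 22 h at 37 °C before the viability read; nearly all actives have a fitted effect of over 30% in size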
How it was run: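 Fluorescent CellTiter-Fluor viability signal from VM7Luc4E2 cells, with the reagent added during the final hour of a 22hr compound exposure at 37C in the presence of 10.0nM ICI-182,780.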

[20] = target: Progesterone receptor (Homo sapiens) (UniProt P06401); experiment: qHTS assay to identify small molecule antagonists of the progesterone receptor (PR) signaling pathway (AID 1346795; active means well fitted inhibition curve with a large enough effect in the signal ratio in the repeat runs, not every such curve was filed as active; the % refers to the signal ratio)
How it was run: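 Antagonist mode: compounds tested against 1 nM (final) promegestone stimulation in HEK293T cells expressing PR-UAS-bla reporter, 16 hr at 37C, 5% CO2; beta-lactamase activity detected via B/G FRET substrate after 2 hr at room temperature.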

Measured: Potency

Sequence of Progesterone receptor (Homo sapiens) (P06401 whole entry, looked up): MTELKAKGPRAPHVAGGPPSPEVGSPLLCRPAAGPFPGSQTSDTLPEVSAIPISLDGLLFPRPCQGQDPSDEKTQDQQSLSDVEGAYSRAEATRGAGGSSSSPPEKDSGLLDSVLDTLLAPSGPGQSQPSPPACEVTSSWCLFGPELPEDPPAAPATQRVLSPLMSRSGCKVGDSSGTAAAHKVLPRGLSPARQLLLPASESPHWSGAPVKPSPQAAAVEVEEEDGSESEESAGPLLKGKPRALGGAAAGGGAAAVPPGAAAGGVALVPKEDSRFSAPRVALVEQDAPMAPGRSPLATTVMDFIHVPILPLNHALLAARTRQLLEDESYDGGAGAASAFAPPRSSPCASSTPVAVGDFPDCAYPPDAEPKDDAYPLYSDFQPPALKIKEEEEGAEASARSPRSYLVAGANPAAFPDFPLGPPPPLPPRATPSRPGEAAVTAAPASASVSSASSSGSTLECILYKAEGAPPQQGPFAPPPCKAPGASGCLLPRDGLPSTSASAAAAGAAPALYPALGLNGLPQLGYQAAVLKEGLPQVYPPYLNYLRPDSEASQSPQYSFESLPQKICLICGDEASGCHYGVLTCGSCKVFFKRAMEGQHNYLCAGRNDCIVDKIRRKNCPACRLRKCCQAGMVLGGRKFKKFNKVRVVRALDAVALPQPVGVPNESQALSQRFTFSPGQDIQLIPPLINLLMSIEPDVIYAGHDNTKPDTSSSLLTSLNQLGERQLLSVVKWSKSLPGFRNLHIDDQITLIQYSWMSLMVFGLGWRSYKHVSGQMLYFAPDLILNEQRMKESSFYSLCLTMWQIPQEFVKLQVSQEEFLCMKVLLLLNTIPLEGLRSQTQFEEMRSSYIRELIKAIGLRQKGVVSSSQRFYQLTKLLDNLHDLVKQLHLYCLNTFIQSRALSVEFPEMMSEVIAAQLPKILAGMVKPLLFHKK
Sequence of Thyrotropin-releasing hormone receptor (Homo sapiens) (P34981 whole entry, looked up): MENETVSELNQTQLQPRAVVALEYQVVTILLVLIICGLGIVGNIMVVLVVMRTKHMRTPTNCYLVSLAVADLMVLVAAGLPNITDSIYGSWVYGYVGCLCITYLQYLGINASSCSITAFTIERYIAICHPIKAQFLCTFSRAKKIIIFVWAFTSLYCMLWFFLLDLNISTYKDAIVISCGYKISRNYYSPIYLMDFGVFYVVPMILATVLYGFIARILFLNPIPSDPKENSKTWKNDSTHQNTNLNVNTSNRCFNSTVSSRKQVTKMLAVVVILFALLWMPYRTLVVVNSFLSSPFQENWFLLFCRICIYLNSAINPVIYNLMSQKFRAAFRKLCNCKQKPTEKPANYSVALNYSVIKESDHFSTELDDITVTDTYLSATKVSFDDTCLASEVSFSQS
Sequence of Androgen receptor (Homo sapiens) (P10275 whole entry, looked up): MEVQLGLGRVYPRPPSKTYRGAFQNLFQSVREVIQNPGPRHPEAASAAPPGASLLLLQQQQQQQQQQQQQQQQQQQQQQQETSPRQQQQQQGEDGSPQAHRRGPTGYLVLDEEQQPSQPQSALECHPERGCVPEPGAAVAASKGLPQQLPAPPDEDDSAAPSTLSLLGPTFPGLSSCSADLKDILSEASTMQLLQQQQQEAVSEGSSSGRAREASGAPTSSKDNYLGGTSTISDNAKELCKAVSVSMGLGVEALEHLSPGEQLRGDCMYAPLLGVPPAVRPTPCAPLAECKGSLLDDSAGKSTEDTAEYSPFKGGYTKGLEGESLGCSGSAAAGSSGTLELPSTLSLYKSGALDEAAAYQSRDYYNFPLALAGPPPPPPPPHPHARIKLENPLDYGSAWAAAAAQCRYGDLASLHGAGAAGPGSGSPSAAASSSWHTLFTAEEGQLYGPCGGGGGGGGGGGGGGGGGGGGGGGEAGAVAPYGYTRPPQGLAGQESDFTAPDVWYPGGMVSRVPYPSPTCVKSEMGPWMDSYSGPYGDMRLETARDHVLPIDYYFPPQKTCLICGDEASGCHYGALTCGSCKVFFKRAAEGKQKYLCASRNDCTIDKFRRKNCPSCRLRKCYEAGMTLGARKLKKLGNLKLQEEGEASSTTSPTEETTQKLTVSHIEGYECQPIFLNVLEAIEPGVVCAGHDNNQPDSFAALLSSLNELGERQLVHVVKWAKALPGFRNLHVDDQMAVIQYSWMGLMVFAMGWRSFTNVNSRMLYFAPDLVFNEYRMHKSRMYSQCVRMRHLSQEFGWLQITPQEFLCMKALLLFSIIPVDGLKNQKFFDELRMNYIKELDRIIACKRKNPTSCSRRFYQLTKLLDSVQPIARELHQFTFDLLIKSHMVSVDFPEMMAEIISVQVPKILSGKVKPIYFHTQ
Sequence of Thyrotropin receptor (Homo sapiens) (P16473 whole entry, looked up): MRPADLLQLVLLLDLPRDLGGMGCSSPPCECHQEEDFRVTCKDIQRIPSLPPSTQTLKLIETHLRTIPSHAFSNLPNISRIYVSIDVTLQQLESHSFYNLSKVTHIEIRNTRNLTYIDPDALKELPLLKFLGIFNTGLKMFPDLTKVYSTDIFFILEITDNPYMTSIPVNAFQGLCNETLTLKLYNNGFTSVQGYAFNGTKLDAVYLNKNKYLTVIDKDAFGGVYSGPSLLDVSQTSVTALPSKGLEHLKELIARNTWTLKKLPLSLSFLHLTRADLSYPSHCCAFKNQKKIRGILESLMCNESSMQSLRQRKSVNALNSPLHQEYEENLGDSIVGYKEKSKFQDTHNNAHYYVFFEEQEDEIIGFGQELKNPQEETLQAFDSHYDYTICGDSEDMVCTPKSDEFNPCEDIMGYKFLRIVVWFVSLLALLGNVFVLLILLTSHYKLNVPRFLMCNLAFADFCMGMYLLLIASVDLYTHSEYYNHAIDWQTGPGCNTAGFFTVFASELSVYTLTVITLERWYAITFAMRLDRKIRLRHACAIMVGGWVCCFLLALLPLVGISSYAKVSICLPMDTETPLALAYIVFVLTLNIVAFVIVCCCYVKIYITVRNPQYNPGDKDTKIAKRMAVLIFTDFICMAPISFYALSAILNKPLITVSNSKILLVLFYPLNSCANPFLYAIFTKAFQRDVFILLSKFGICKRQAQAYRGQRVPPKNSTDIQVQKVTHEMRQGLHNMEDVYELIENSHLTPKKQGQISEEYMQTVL
Sequence of Estrogen receptor (Homo sapiens) (P03372 whole entry, looked up): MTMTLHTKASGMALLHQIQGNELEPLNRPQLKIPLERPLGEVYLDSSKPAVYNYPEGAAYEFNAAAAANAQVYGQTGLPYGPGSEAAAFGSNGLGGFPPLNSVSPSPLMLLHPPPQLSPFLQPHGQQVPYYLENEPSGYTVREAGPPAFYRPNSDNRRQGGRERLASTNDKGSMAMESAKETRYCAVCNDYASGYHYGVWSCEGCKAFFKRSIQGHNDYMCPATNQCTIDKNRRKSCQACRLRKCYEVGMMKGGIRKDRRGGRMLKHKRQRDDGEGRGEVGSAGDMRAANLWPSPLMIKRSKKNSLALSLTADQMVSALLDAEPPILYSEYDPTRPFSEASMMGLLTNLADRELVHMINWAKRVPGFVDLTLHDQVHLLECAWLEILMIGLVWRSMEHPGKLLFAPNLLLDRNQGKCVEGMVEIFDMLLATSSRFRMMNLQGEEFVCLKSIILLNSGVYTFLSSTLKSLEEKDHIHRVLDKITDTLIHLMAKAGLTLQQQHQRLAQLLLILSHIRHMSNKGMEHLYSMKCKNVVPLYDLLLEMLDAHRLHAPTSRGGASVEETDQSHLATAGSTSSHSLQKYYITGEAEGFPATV
Sequence of Estrogen receptor beta (Homo sapiens) (Q92731 whole entry, looked up, the tested form may be a part): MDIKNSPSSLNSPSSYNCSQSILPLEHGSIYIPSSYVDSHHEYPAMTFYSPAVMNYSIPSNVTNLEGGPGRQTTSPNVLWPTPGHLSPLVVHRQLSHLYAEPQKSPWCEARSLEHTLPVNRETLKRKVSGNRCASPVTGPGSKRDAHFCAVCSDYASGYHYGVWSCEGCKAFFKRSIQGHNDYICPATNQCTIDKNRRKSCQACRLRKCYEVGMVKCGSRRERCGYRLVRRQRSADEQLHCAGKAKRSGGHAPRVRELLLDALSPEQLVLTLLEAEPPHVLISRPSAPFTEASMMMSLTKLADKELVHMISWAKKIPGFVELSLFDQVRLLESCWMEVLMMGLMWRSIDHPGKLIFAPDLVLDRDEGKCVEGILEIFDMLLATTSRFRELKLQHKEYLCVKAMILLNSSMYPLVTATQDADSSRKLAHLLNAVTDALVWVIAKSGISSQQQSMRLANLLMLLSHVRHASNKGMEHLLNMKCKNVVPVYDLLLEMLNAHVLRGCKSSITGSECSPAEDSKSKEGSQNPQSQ

CC(C)(C)OC(=O)c1cccc(N)c1
not listed: [16] | [17] | [18] | [19] | [20]
inactive: all other assays above

Cc1onc(-c2c(Cl)cccc2Cl)c1C(=O)Cl
not listed: [4] | [6] | [19] | [20]
inactive: all other assays above

CCCCCC(=O)OCCc1ccccc1
not listed: [7] | [16] | [17] | [20]
inactive: all other assays above

O=C(O)CNC(=O)c1ccccc1
not listed: [16] | [17] | [19]
inactive: all other assays above

C=CN1CCCCCC1=O
not listed: [6] | [8] | [16] | [17]
inactive: all other assays above

CC(C)CCCO
not listed: [4] | [9] | [16]
inactive: all other assays above

CC(N)C12CC3CC(CC(C3)C1)C2 (centres undefined)
not listed: [4] | [16] | [20]
inactive: all other assays above

O=[N+]([O-])c1cncn1CCN1CCOCC1
not listed: [4]
inactive: all other assays above

C=C(C)C(=O)OCC1CCCO1 (centres undefined)
not listed: [6] | [7] | [8] | [16] | [17] | [20]
inactive: all other assays above

CCO[Si](OCC)(OCC)c1ccccc1
not listed: [8] | [16] | [17]
inactive: all other assays above

CC1=C(C/C=C(\C)CCC[C@H](C)CCC[C@H](C)CCCC(C)C)C(=O)c2ccccc2C1=O
not listed: [13] | [14] | [16] | [17] | [19]
inactive: all other assays above

CCC(=O)OCc1ccccc1
not listed: [8] | [16] | [17] | [20]
inactive: all other assays above

CCCCCCCCCC[N+](C)(C)[O-]
not listed: [4] | [6] | [7] | [20]
inactive: all other assays above

CN(C)[C@@H]1C(=O)C(C(=O)NCN2CCCC2)=C(O)[C@@]2(O)C(=O)C3=C(O)c4c(O)cccc4[C@@](C)(O)C3C[C@@H]12 (some centres undefined)
not listed: [11] | [16] | [17]
inactive: all other assays above

Cc1ccc(C(=O)c2ccccc2)cc1
not listed: [4]
inactive: all other assays above

CCCO[Si](OCCC)(OCCC)OCCC
not listed: [8] | [16] | [17]
inactive: all other assays above

COc1c(N2CCNC(C)C2)c(F)cc2c(=O)c(C(=O)O)cn(C3CC3)c12 (centres undefined)
not listed: [6] | [7] | [16] | [17] | [20]
inactive: all other assays above
